# Laboratory results reported in PubChem BioAssay AID1159580 (chemical genetic matrix, 2015).
# Screen size: about 5,500 compounds; about 2,000 (36%) were called active. About 18% were inconclusive and are not listed. The list shows a part of the results. Values without a mark were called inactive. No stated cut-off is given here; in the data, active means normalized growth mostly below about 0.91 (no sharp cut-off); inconclusive means no clear call, values can overlap the other calls; inactive means mostly above about 0.92.
# Assay: chemical genetic growth profiling, strain panel (AID 1159580);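 further: tested at 20 µM; growth read once vehicle control cultures reached saturation at 30 °C; 1 = growth at the plate median or of vehicle wells; lower values mean less growth of the strain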
# Conditions: S. cerevisiae deletion strains, growth OD
# [1] = locus YAL013W, strain DEP1, active compounds read low
# [2] = locus YBR229C, strain ROT2, active compounds read low
# [3] = locus YDL101C, strain DUN1, active compounds read low
# [4] = locus YDR150W, strain NUM1, active compounds read low
# [5] = locus YEL061C, strain CIN8, active compounds read low
# [6] = locus YGR078C, strain PAC10, active compounds read low
# [7] = locus YHR030C, strain SLT2, active compounds read low
# [8] = locus YHR087W, strain rtc3, active compounds read low
# [9] = locus YJR043C, strain POL32, active compounds read low
# [10] = locus YJR075W, strain HOC1, active compounds read low
# [11] = locus YLR039C, strain RIC1, active compounds read low
# [12] = locus YLR058C, strain SHM2 (second series), active compounds read low
# [13] = locus YLR085C, strain ARP6, active compounds read low
# [14] = locus YLR262C, strain YPT6, active compounds read low
# [15] = locus YML094W, strain GIM5, active compounds read low
# [16] = locus YMR219W, strain ESC1, active compounds read low
# [17] = locus YMR263W, strain SAP30, active compounds read low
# [18] = locus YNL128W, strain TEP1, active compounds read low
# [19] = locus YNL153C, strain GIM3, active compounds read low
# [20] = locus YNL298W, strain CLA4 (second series), active compounds read low
# [21] = locus YNL322C, strain KRE1, active compounds read low
# [22] = locus YNR030W, strain Alg12, active compounds read low
# [23] = locus YPL055C, strain LGE1, active compounds read low
# [24] = locus YPL241C, strain CIN2, active compounds read low
# [25] = locus YPR135W, strain CTF4, active compounds read low
smiles,measurement,setting,value
O=c1[nH]cnc2ccsc12,normalized growth,[1],1.01
same,normalized growth,[2],1.02
same,normalized growth,"locus YCL061C, strain MRC1, active compounds read low",0.998
same,normalized growth,[3],1
same,normalized growth,[4],1.03
same,normalized growth,[5],1.02
same,normalized growth,[6],0.998
same,normalized growth,[7],1.05
same,normalized growth,[8],1
same,normalized growth,[9],0.996
same,normalized growth,[10],1.03
same,normalized growth,[11],0.985
same,normalized growth,[12],1.03
same,normalized growth,[13],1.04
same,normalized growth,[14],0.982
same,normalized growth,[15],1.03
same,normalized growth,[16],1.01
same,normalized growth,[17],1.04
same,normalized growth,[18],1.02
same,normalized growth,[19],1.02
same,normalized growth,[20],1.01
same,normalized growth,[21],0.993
same,normalized growth,[22],1.01
same,normalized growth,[23],1.09
same,normalized growth,[24],1.02
same,normalized growth,[25],1.34
Clc1ccc(Sc2ncnc3ccsc23)cc1,normalized growth,[1],0.919 (active)
same,normalized growth,[2],0.893 (active)
same,normalized growth,[3],0.959
same,normalized growth,[4],0.911
same,normalized growth,[5],0.81 (active)
same,normalized growth,[6],0.885 (active)
same,normalized growth,[7],0.502 (active)
same,normalized growth,[8],0.809 (active)
same,normalized growth,[9],0.866 (active)
same,normalized growth,[10],0.768 (active)
same,normalized growth,"locus YKL190W, strain CNB1, active compounds read low",0.863 (active)
same,normalized growth,[11],0.941
same,normalized growth,[12],0.877 (active)
same,normalized growth,[13],0.352 (active)
same,normalized growth,[14],1.1
same,normalized growth,[15],0.814 (active)
same,normalized growth,[16],0.885 (active)
same,normalized growth,[17],0.94
same,normalized growth,[18],0.934
same,normalized growth,[19],0.924 (active)
same,normalized growth,[20],0.777 (active)
same,normalized growth,[21],0.922 (active)
same,normalized growth,[22],0.705 (active)
same,normalized growth,"locus YOL006C, strain TOP1, active compounds read low",0.516 (active)
same,normalized growth,[23],0.682 (active)
same,normalized growth,[24],0.66 (active)
same,normalized growth,[25],0.451 (active)
Clc1ccc(SCc2ccsc2-c2ncns2)cc1,normalized growth,"locus YAR019C, strain CDC15, active compounds read low",0.98
same,normalized growth,"locus YBL105C, strain PKC1, active compounds read low",0.968
same,normalized growth,"locus YBR135W, strain CKS1, active compounds read low",0.967
same,normalized growth,"locus YBR136W, strain MEC1, active compounds read low",0.968
same,normalized growth,"locus YBR160W, strain CDC28, active compounds read low",0.975
same,normalized growth,"locus YDL017W, strain CDC7, active compounds read low",0.97
same,normalized growth,"locus YDL028C, strain MPS1, active compounds read low",0.971
same,normalized growth,[3],0.954
same,normalized growth,"locus YDL108W, strain KIN28, active compounds read low",0.967
same,normalized growth,"locus YDL132W, strain cdc53, active compounds read low",0.968
same,normalized growth,"locus YDL214C, strain PRR2, active compounds read low",0.965
same,normalized growth,"locus YDR052C, strain DBF4, active compounds read low",0.976
same,normalized growth,"locus YDR054C, strain cdc34, active compounds read low",0.964
same,normalized growth,"locus YDR226W, strain ADK1, active compounds read low",0.968
same,normalized growth,"locus YDR477W, strain SNF1, active compounds read low",0.951
same,normalized growth,"locus YER123W, strain YCK3, active compounds read low",0.897
same,normalized growth,"locus YER133W, strain GLC7, active compounds read low",0.961
same,normalized growth,"locus YFL009W, strain cdc4, active compounds read low",0.964
same,normalized growth,"locus YFL029C, strain CAK1, active compounds read low",0.969
same,normalized growth,"locus YFR003C, strain YPI1, active compounds read low",0.967
same,normalized growth,"locus YFR019W, strain FAB1, active compounds read low",0.906
same,normalized growth,"locus YFR028C, strain CDC14, active compounds read low",0.96
same,normalized growth,"locus YGR040W, strain KSS1, active compounds read low",0.946
same,normalized growth,"locus YGR052W, strain FMP48, active compounds read low",1.04
same,normalized growth,"locus YGR092W, strain DBF2, active compounds read low",0.914
same,normalized growth,[7],0.933
same,normalized growth,"locus YHR079C, strain IRE1, active compounds read low",0.958
same,normalized growth,"locus YHR082C, strain KSP1, active compounds read low",1
same,normalized growth,"locus YHR205W, strain SCH9, active compounds read low",0.923
same,normalized growth,"locus YIL147C, strain SLN1, active compounds read low",0.973
same,normalized growth,"locus YJL095W, strain BCK1, active compounds read low",0.972
same,normalized growth,"locus YJL128C, strain PBS2, active compounds read low",0.961
same,normalized growth,"locus YJL157C, strain FAR1, active compounds read low",0.963
same,normalized growth,"locus YJR016C, strain ILV3, active compounds read low",0.977
same,normalized growth,"locus YJR066W, strain TOR1 (second series), active compounds read low",0.933
same,normalized growth,"locus YJR066W, strain TOR1, active compounds read low",0.955
same,normalized growth,"locus YKL048C, strain ELM1, active compounds read low",0.971
same,normalized growth,"locus YKL067W, strain YNK1, active compounds read low",0.972
same,normalized growth,"locus YKL101W, strain HSL1, active compounds read low",0.976
same,normalized growth,"locus YKL193C, strain SDS22, active compounds read low",0.969
same,normalized growth,"locus YKL203C, strain TOR2, active compounds read low",0.992
same,normalized growth,"locus YLR113W, strain HOG1, active compounds read low",0.923
same,normalized growth,"locus YLR133W, strain CKI1, active compounds read low",0.973
same,normalized growth,"locus YLR403W, strain SFP1, active compounds read low",0.927
same,normalized growth,"locus YML070W, strain DAK1, active compounds read low",0.963
same,normalized growth,"locus YMR001C, strain CDC5, active compounds read low",0.968
same,normalized growth,"locus YMR205C, strain PFK2 (second series), active compounds read low",0.955
same,normalized growth,"locus YMR277W, strain FCP1, active compounds read low",0.973
same,normalized growth,"locus YNL006W, strain LST8, active compounds read low",0.969
same,normalized growth,"locus YNL020C, strain ARK1, active compounds read low",0.975
same,normalized growth,"locus YNL161W, strain CBK1, active compounds read low",0.972
same,normalized growth,"locus YNL183C, strain NPR1, active compounds read low",0.947
same,normalized growth,"locus YNL207W, strain RIO2, active compounds read low",0.981
same,normalized growth,"locus YNL222W, strain SSU72, active compounds read low",0.977
same,normalized growth,"locus YNL307C, strain MCK1 (second series), active compounds read low",0.948
same,normalized growth,"locus YOL078W, strain AVO1, active compounds read low",0.975
same,normalized growth,"locus YOL136C, strain PFK27, active compounds read low",0.966
same,normalized growth,"locus YOR061W, strain CKA2, active compounds read low",0.947
same,normalized growth,"locus YOR119C, strain RIO1, active compounds read low",0.958
same,normalized growth,"locus YOR231W, strain MKK1, active compounds read low",0.964
same,normalized growth,"locus YOR329C, strain SCD5, active compounds read low",0.975
same,normalized growth,"locus YPL031C, strain PHO85, active compounds read low",0.947
same,normalized growth,"locus YPL153C, strain RAD53, active compounds read low",0.958
same,normalized growth,"locus YPL204W, strain HRR25, active compounds read low",0.934
same,normalized growth,"locus YPL209C, strain IPL1, active compounds read low",0.972
same,normalized growth,"locus YPL256C, strain CLN2, active compounds read low",0.916
same,normalized growth,"locus YPR025C, strain CCL1, active compounds read low",0.968
same,normalized growth,"locus YPR106W, strain ISR1, active compounds read low",0.977
same,normalized growth,"locus YPR111W, strain DBF20, active compounds read low",0.971
same,normalized growth,"strain NNK1, active compounds read low",0.974
same,normalized growth,"strain TSCII, active compounds read low",0.968
